Among the test systems are HCT-15 colon; HT29 colon; SNB-75 CNS; SNB-19 CNS; U251 CNS; SK-MEL-5 melanoma; UACC-62 melanoma; LOX IMVI melanoma; SK-MEL-28 melanoma; PC-3 prostate.
Assay in all cases: NCI-60 one-dose screen, 48 h (100 = growth as untreated, 0 = no growth, -100 = all killed)
What all share (conditions): 10 µM

About 83,000 compounds went through this panel and 20% of them were active in at least one assay; those are over-represented in the sample as a whole.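 A percent growth of 40 corresponds to 60% growth inhibition; 0 means no net growth; -100 means all cells died. Active threshold: below 10.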 A number with no mark means an inactive call. The source made the active and inactive calls.

In the case of `C=C/C(C)=C/C[C@]1(C)[C@H](C)[C@@H](OC(=O)CCC)[C@H](O)[C@@]23C(=C[C@H](OC)C[C@@H]12)[C@@H](OC(=O)CCC)O[C@H]3OC(C)=O`, the growth with HCT-15 colon was -67.4% (active); with HT29 colon, -66.9% (active); in the experiment on SNB-75 CNS, -84.1% (active); in the experiment with SNB-19 CNS, 27.4%; in the experiment with U251 CNS, -22% (active); with SK-MEL-5 melanoma, -88% (active). Besides, the growth was -78.3% (active) in the experiment with UACC-62 melanoma, -66.4% (active) with LOX IMVI melanoma and -49.8% (active) in the experiment with SK-MEL-28 melanoma.
Turning to `CCn1cc(C(=O)O)c(=O)c2cc(F)c(N3CCNCC3)cc21`, the growth in the experiment with HCT-15 colon is 102%; in the experiment on HT29 colon, 109%; with SNB-75 CNS, 98.2%; with SNB-19 CNS, 101%; in the experiment on U251 CNS it was 101%; with PC-3 prostate, 102%. Also, the growth was 99.3% in the experiment with SK-MEL-5 melanoma, 98.7% in the experiment on LOX IMVI melanoma and 115% in the experiment on SK-MEL-28 melanoma.
In the case of `COc1cc2c(cc1OC)C(C(CCCCCC(CCC(C)C)C1NCCc3cc(OC)c(OC)cc31)CCC(C)C)NCC2` (stereo not given), the growth with HCT-15 colon is -100% (active); in the experiment on HT29 colon it was -95.3% (active); in the experiment with SNB-75 CNS, -99.5% (active); in the experiment with SNB-19 CNS it was -47.5% (active); in the experiment with U251 CNS, -99% (active); with SK-MEL-5 melanoma, -96.4% (active). For the same molecule, the growth with UACC-62 melanoma is -91.5% (active); with LOX IMVI melanoma, -100% (active); with SK-MEL-28 melanoma, -100% (active).
Consider `c1cncc(-c2csc(-c3c[nH]c4ccccc34)n2)c1`, for which the growth was 85.4% in the experiment on HCT-15 colon; 92.4% with HT29 colon; 63.7% in the experiment on SNB-75 CNS; 95.5% in the experiment with SNB-19 CNS; 90.9% in the experiment on U251 CNS; 84.5% in the experiment with SK-MEL-5 melanoma. Besides, the growth is 88.7% in the experiment on UACC-62 melanoma, 87% in the experiment on LOX IMVI melanoma and 103% in the experiment with SK-MEL-28 melanoma.
As for `CS(=O)(=O)c1nccc(-c2c(-c3ccc(OCCc4ccccc4)cc3)nc3sccn23)n1`, the growth with HCT-15 colon is 103%; in the experiment on HT29 colon, 88.1%; with SNB-75 CNS, 89.1%; in the experiment with SNB-19 CNS, 89.4%; in the experiment on U251 CNS it was 95.9%; with PC-3 prostate, 93.9%. Moreover, the growth is 88% in the experiment on UACC-62 melanoma, 92.6% with LOX IMVI melanoma and 96.3% in the experiment with SK-MEL-28 melanoma.
As for `CC1/C=C/C=C/C=C/C=C/C=C/C=C/C=C/C(O[C@@H]2O[C@H](C)[C@H](O)[C@@H](O)[C@@H]2N)CC(O)C(C(=O)O)C(O)CC(=O)CC(O)CC(O)CC(O)CC(=O)CCCC(=O)CC(=O)OC1C(C)CC(C)C(O)CC(=O)c1ccc(N)cc1` (stereo not given in full), the growth in the experiment on HCT-15 colon was -95.5% (active); with HT29 colon, -76.7% (active); in the experiment with SNB-75 CNS, -96.6% (active); in the experiment with SNB-19 CNS, -99% (active); with U251 CNS it was -100% (active); with SK-MEL-5 melanoma, -99% (active). The growth was -98.7% (active) in the experiment on UACC-62 melanoma, -96.9% (active) in the experiment on LOX IMVI melanoma and -94.3% (active) with SK-MEL-28 melanoma.
In the case of `O=C1CC(=O)N(C(=O)c2nn(-c3ccc(Cl)cc3)cc2O)N1`, the growth in the experiment with HCT-15 colon was 36.9%; in the experiment with HT29 colon, 27.9%; with SNB-75 CNS, 40.9%; with SNB-19 CNS, 48%; in the experiment on U251 CNS it was 39.5%; in the experiment on SK-MEL-5 melanoma, 47%. Moreover, the growth in the experiment with UACC-62 melanoma was 36.1%; with LOX IMVI melanoma, 36.8%; in the experiment with SK-MEL-28 melanoma, 136%.
`CCOc1ccccc1/C=N/N1CCCCCC1`: the growth is 100% in the experiment with HCT-15 colon; 104% in the experiment with HT29 colon; 77.2% in the experiment with SNB-75 CNS; 108% in the experiment on SNB-19 CNS; 103% in the experiment on U251 CNS; 94.4% in the experiment on SK-MEL-5 melanoma. Besides, the values for the growth with UACC-62 melanoma, with LOX IMVI melanoma and with SK-MEL-28 melanoma were 109%, 90.3% and 107%, respectively.
For the molecule `CC1CCCC(C(=O)O)C1C(=O)O` (stereo not given), the growth in the experiment with HCT-15 colon is 102%; in the experiment with HT29 colon, 98.8%; in the experiment on SNB-75 CNS, 100%; with SNB-19 CNS it was 101%; in the experiment on U251 CNS, 86%; in the experiment on PC-3 prostate, 76%. Further, the growth with SK-MEL-5 melanoma was 102%; with LOX IMVI melanoma it was 98%; in the experiment with SK-MEL-28 melanoma it was 111%.
With `COc1ccc(N=Nc2cc(OC)c(OC)c(OC)c2)cc1`, the growth in the experiment with HCT-15 colon is 82%; in the experiment on HT29 colon, 69.1%; in the experiment on SNB-75 CNS, 78.7%; with SNB-19 CNS, 89%; in the experiment with U251 CNS it was 79.5%; in the experiment with PC-3 prostate, 67.2%. Moreover, the growth with SK-MEL-5 melanoma was 80%; in the experiment with LOX IMVI melanoma it was 79%; in the experiment with SK-MEL-28 melanoma, 92%.
As to `CCn1c2ccc(O)cc2c2c(C)c3c[n+](C)ccc3c(C)c21`, the growth in the experiment on HCT-15 colon was 81.2%; with HT29 colon, 55.8%; in the experiment on SNB-75 CNS it was 31%; in the experiment with SNB-19 CNS, -3.45% (active); in the experiment on U251 CNS, 3.41% (active); in the experiment with SK-MEL-5 melanoma it was 7.6% (active). The growth with UACC-62 melanoma was 16.6%; in the experiment with LOX IMVI melanoma it was 62.2%; in the experiment with SK-MEL-28 melanoma, 31.8%.
On to `COc1cc2c3c(n([C@@H]4CCOC4)c(=O)c2cc1OC)-c1cc2c(cc1C3=O)OCO2`, for which the growth is 60.5% in the experiment on HCT-15 colon; 42.9% in the experiment with HT29 colon; 38% with SNB-75 CNS; 30.1% in the experiment with SNB-19 CNS; 13.4% in the experiment on U251 CNS; 14.2% in the experiment on SK-MEL-5 melanoma. The growth was 3.12% (active) in the experiment on UACC-62 melanoma, 9.49% (active) with LOX IMVI melanoma and 73.2% with SK-MEL-28 melanoma.
As to `O=S(=O)(Oc1ccc(-c2ccc3sccc3c2)cc1)c1ccc(F)cc1`, the growth in the experiment on HCT-15 colon is 88.9%; with HT29 colon, 96%; in the experiment with SNB-75 CNS it was 120%; in the experiment with SNB-19 CNS, 103%; in the experiment with U251 CNS it was 101%; with SK-MEL-5 melanoma, 97.6%. Moreover, the growth in the experiment with UACC-62 melanoma is 80.2%; in the experiment with LOX IMVI melanoma it was 96.9%; in the experiment on SK-MEL-28 melanoma, 103%.
In the case of `CCOC(=O)c1sc2ncnc(Nc3ccc4c(cnn4C(=O)Nc4ccccc4)c3)c2c1C`, the growth was 72.6% in the experiment with HCT-15 colon; 40.7% in the experiment with HT29 colon; 10.7% with SNB-75 CNS; 85.8% in the experiment on SNB-19 CNS; 53% in the experiment on U251 CNS; 31.1% in the experiment with SK-MEL-5 melanoma. The growth in the experiment on UACC-62 melanoma was 59.7%; with LOX IMVI melanoma it was 36.4%; in the experiment with SK-MEL-28 melanoma it was 72.7%.
As to `CCCN(CCC)C(=O)[C@H](CC)[C@@H]1CC[C@@H](C)[C@@H]([C@H](C)[C@@H](O)[C@@H](C)C(=O)[C@H](CC)C2O[C@]3(C=C[C@@H](O)[C@]4(CC[C@@](C)([C@H]5CC[C@](O)(CC)[C@H](C)O5)O4)O3)[C@H](C)C[C@@H]2C)O1` (stereo not given in full), the growth with HCT-15 colon is -9.51% (active); with HT29 colon, 7.02% (active); with SNB-75 CNS it was -12.8% (active); in the experiment on SNB-19 CNS, 17.8%; with U251 CNS, 21.5%; in the experiment with SK-MEL-5 melanoma, -92.4% (active). Also, the growth with UACC-62 melanoma was 14.9%; in the experiment with LOX IMVI melanoma, 1.21% (active); in the experiment on SK-MEL-28 melanoma, 24.2%.
